The whole screen tested about 410,000 compounds, of which about 7,200 (1.8%) were called active. Roughly 7% stayed inconclusive and do not appear here. The list comes from a sample in which actives are over-represented; it also holds similar structures and randomly drawn compounds. Entries that show only a call come without a potency. A number with no mark means an inactive call. Calls follow the shape of the dose curve; as a rule, active = well fitted activation curve with a large enough effect; inconclusive = small, poorly fitted or top-dose-only effect, or another doubt; inactive = no such curve, though single readings can be large or run the other way.
Potency is read from the fitted curve at half-maximal effect.

The test can be described thus: qHTS of TDP-43 Inhibitors. Also: nearly all actives have a fitted effect of over 50% in size. Conditions: TDP-43 expressing yeast growth rescue, BacTiter-Glo, 24 h; series mostly up to 46.1 µM. In short, it runs like this:
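Galactose-induced TDP-43 yeast, OD600=0.02, compound pinned; 24 hr, 30 deg C; BacTiter-Glo luminescence for growth. Inhibitors of TDP-43 toxicity read as activators.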
(In general: In qHTS, concentration-response curves come from the screen itself.)
Turning to `CCc1nccn1S(=O)(=O)c1cc(Br)ccc1Br`, the Potency entry was “inactive”. The same measure, in the same setting: with `N/C(Cc1ccc([N+](=O)[O-])cc1)=N\OC(=O)COc1ccc2ccccc2c1` the entry was “inactive”.

Take `COc1cc(C(=O)Nc2ccc(OCc3cc(=O)n4ccc(C)cc4n3)cc2)cc(OC)c1OC`: the Potency entry was “inactive”.

Regarding `COc1ccccc1C1=CC(=O)C[C@H](c2ccc(F)cc2)C1`, the Potency was 15.8 µM (active). Turning to `COC(=O)c1c(-c2ccc(C)cc2)csc1N`, the Potency is 12.6 µM (active). As for `CCc1ccc(C(=O)NNC(=O)C2CCN(c3ncnc4sc(C)c(C)c34)CC2)cc1`, the Potency entry is “inactive”. Still for that read-out and setting: for `CC(=O)N1CCCc2cc(S(=O)(=O)Nc3ccc(Cl)cc3F)ccc21` the value was “inactive”; for `O=C(NCC1CCCO1)c1cc2c([nH]c3ccccc32)c(-c2ccc(F)cc2)n1` (stereo not drawn), “inactive”. The same measure, in the same setting: with `COc1cc(Br)c(-c2sc(Nc3ccccc3)n[n+]2-c2ccccc2)cc1OC` the entry was “inactive”; with `COc1ccc(-c2nn(CC(=O)Nc3ccccc3F)c3c2cnc2ccc(F)cc23)cc1`, “inactive”. Same read-out and setting: with `CCc1ccc(Nc2n[n+](-c3ccccc3)c(-c3cccc(Cl)c3Cl)s2)cc1` the figure was 35.5 µM (active); with `Cc1nnc(SCC(=O)NCCOc2ccc(Cl)cc2)n1-c1ccccc1`, “inactive”.

Take `O=C(C(=O)N1CCC(c2ccccc2)CC1)c1ccccc1`: the Potency was 12.6 µM (active). With `CSc1nc(=O)c2c(n1C)NC(=O)CC2c1ccccc1OC(C)C` (stereo not drawn), the growth rescue (activation) was 5.81% [at 9.22 µM]. Regarding `O=C(Nc1c(C(=O)N2CCN(c3ccc(F)cc3)CC2)oc2ccccc12)c1ccco1`, the Potency entry is “inactive”. Same read-out and setting: for `COc1ccc(CNC(=O)CCc2c(C)nn(-c3ccc(N4CCCC4)nn3)c2C)cc1` the value was “inactive”. On the same count and under the same terms, for `Nc1c(C(=O)O)cnn1-c1ccccc1` the value was “inactive”; for `COC(=O)c1scc(-c2ccccc2)c1S(=O)(=O)Nc1ccccc1`, 12.6 µM (active); for `Cc1cccc(-c2nc(SCc3ccc(Br)cc3)n3[nH]c(=O)cc3n2)c1`, “inactive”. For the compound `COc1ccc(CN2CCc3nc(Nc4ccccc4)ncc3C2)c(OC)c1OC`, the Potency result was “inactive”. On the same count and under the same terms, for `CCOc1ccc(NC(=O)C2CCN(S(=O)(=O)c3cc(-c4noc(C)n4)ccc3C)CC2)cc1` the value was “inactive”. Still for that read-out and setting: with `CS(=O)(=O)c1ccc(-c2nnc(NC(=O)c3ccc4c(c3)OCCO4)o2)cc1` the entry was “inactive”.

For `Cc1ccc(NC(=O)c2cc(S(=O)(=O)NCCC3=CCCCC3)ccc2F)cc1C`, the Potency result is “inactive”. Still for that read-out and setting: for `CC1CCN(Cc2nc(-c3ccc(Cl)cc3)no2)CC1` the value was “inactive”; for `CCCn1c2ccccc2c2cnn(CC(=O)N(C)c3ccccc3CC)c(=O)c21`, 28.2 µM (active). Still for that read-out and setting: with `COc1ccc(CNc2nc(-c3ccc(Cl)cc3)cc(C(F)(F)F)n2)cc1` the entry was “inactive”.

On to `O=S(=O)(c1ccc2nc(N3CCN(c4cccc(Cl)c4)CC3)ccc2c1)N1CCCCC1`, for which the Potency result is “inactive”. Still for that read-out and setting: for `Cc1ccccc1CNC(=O)CCCn1nc(C)c2sc3ccccc3c2c1=O` the value was “inactive”; for `O=C(CNC(=O)OCc1ccccc1)NC1CCCCNC1=O` (stereo not drawn), “inactive”. Same read-out and setting: for `COc1ccc([C@H]2CC(=O)C=C(c3ccc(OC(F)(F)F)cc3)C2)cc1OC` the value was 14.1 µM (active); for `CCCCNc1c(-c2cccc(Sc3ccc(OC)cc3)c2)nc2ccccn12`, “inactive”; for `COc1ccc(OC)c(-c2csc(-c3c(N)c(C(=O)c4ccccc4)n4ccccc34)n2)c1`, “inactive”. In the case of `CSc1ccccc1NC(=O)CCS(=O)(=O)c1nc(-c2cccs2)cc(C(F)(F)F)n1`, the Potency entry is “inactive”. The same measure, in the same setting: with `c1ccc(Cc2c(-c3ccco3)nc3c4ccccc4ccn23)cc1` the figure was 35.5 µM (active); with `CCc1noc(C)c1C(=O)N1CCCSC1=Nc1ccccc1OC`, “inactive”; with `CCOc1cc(CNC(=O)c2sc3ncnc(N(C)C4CCCCC4)c3c2C)ccc1OC`, “inactive”. On the same count and under the same terms, for `CCC(=O)N1CCc2cc(S(=O)(=O)NC(C(=O)Nc3ccc(C(C)=O)cc3)C(C)C)ccc21` (stereo not drawn) the value was “inactive”; for `CC(=O)Nc1cccc(NC(=O)CSc2cn(CC(=O)N3CCCC3)c3ccccc23)c1`, “inactive”; for `Clc1ncn(CCOc2ccccc2)c1Cl`, 17.8 µM (active). On the same count and under the same terms, with `CC1CN(C(=O)c2cc(COc3c(F)cccc3F)on2)CCN1C` (stereo not drawn) the entry was “inactive”.

Turning to `COc1cccc(C(=O)Oc2cc(C)[nH]c(=O)c2[N+](=O)[O-])c1`, the Potency entry is “inactive”. Same read-out and setting: for `CC(C)(C)NC(=O)NC(=O)COC(=O)Cc1ccc(Cl)cc1Cl` the value was 35.5 µM (active).

As to `COC(=O)c1cnn(-c2ccc(C(=O)Nc3ccc(OC(F)(F)F)cc3)cc2)c1N`, the growth rescue (activation) was 12.1% [at 9.22 µM].

For `CCC(=O)N1CCc2cc(Br)cc(S(=O)(=O)CCC(=O)NCc3ccccc3OC)c21`, the Potency result was “inactive”. With `COc1ccc(C(C(=O)NCc2ccccc2)n2c(=O)c(-c3ccccc3)nc3ccccc32)cc1` (stereo not drawn), the Potency entry is “inactive”.

In the case of `O=C(O)COCC(=O)NCc1csc2ccc(Cl)cc12`, the Potency result is “inactive”. Turning to `O=C(NCc1ccc(F)cc1)c1ccc(Cn2c(SCc3ccc(F)cc3)nc3cccnc32)cc1`, the Potency result is “inactive”. The same measure, in the same setting: with `Cc1cccc(CCNS(=O)(=O)c2ccc(S(=O)(=O)NC3CCCC3)cc2)c1` the entry was “inactive”; with `Cc1ccc(OCC(=O)Nc2ccc3oc(=O)ccc3c2)cc1C`, “inactive”. As to `CCOCCc1nn2c(=O)cc(COC(=O)CNC(=O)c3ccc(C(C)(C)C)cc3)nc2s1`, the Potency entry is “inactive”. Still for that read-out and setting: with `Cc1ccc(-c2nn3c(=O)cc(CN4CCN(S(=O)(=O)c5ccc(Cl)cc5)CC4)nc3s2)cc1` the entry was “inactive”. On the same count and under the same terms, for `Cn1c(=O)c2sccc2n2c(CCC(=O)NCc3ccccc3Cl)nnc12` the value was “inactive”; for `Cc1ccc2c(c1)c1ncnc(N3CCc4ccccc4C3)c1n2C`, 22.4 µM (active); for `COC(=O)c1ccccc1NC(=O)CSc1n[nH]c(-c2ccncc2)n1`, “inactive”. Turning to `O=C(COC(=O)Cc1ccc([N+](=O)[O-])cc1)NC1CCCCCC1`, the Potency result was “inactive”. Same read-out and setting: for `CCOc1ccc(C2=CC(c3ccccc3)n3ncnc3N2)cc1` (stereo not drawn) the value was 17.8 µM (active). On the same count and under the same terms, with `CC1(C(=O)NS(=O)(=O)c2ccc3ccccc3c2)CCN1C(=O)C1(c2ccc(Cl)cc2)CCC1` (stereo not drawn) the entry was “inactive”; with `Cc1ccc(NC(=O)Cn2nnc3sc4c(c3c2=O)CCC(C)C4)cc1` (stereo not drawn), “inactive”; with `CCC(=O)c1cc(F)ccc1OCC(=O)Nc1ccc2c(c1)OCCO2`, “inactive”. Still for that read-out and setting: with `Cc1ccc(Cl)cc1NC(=O)NC1COc2ccccc2C1` (stereo not drawn) the entry was “inactive”; with `CCOC(=O)c1cc(-c2ccc(OC)c(S(=O)(=O)Nc3ccc(OC)cc3OC)c2)on1`, “inactive”. `Cc1ccc(NC(=O)CN2C(=O)C(c3ccc(F)cc3)=NC23CCCCCC3)c(C)c1`: the Potency entry was “inactive”. In the case of `Cc1ccc(Cl)cc1NC(=O)Cc1ccc(-n2c(C)nc3cccnc32)cc1`, the Potency result was “inactive”.
